The source of these data is PubChem BioAssay (NCI).

Compounds without any hit were thinned out: in the full panel of roughly 83,000, 20% have a hit.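 Negative percent growth values reflect cell death: -40 means 40% of the cells present at the start died, and -100 means all died.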 A number with no mark means an inactive call. Activity calls are given as the source filed them. How the source made its calls: active means growth percent below 10; inactive means the rest.

This assay relates to SNB-19 CNS. Briefly: NCI-60 one-dose screen, 48 h (100 = growth as untreated, 0 = no growth, -100 = all killed). To be noted: 10 µM unless noted.
With `COc1ccc2c(c1)C(=Nc1cc(OC)c(OC)c(OC)c1)C(=O)N2`, the growth is 113%.

In the case of `COc1cnc2c(c1)C(=O)c1c-2n(CCCn2ccnc2)c(=O)c2cc(F)ccc12`, the growth is 16.6%.

Regarding `C[C@]12CCC(=O)C=C1CCC1C2[C@@H](O)C[C@@]2(C)C1CC[C@]2(O)C(=O)COC(=O)CCC(=O)O` (some centres not stated), the growth is 104%.

In the case of `C[C@@H]1[C@H]2[C@H](C=C3[C@@H]4CC[C@H]5Cc6nc7c(nc6C[C@]5(C)[C@H]4C[C@@H](O)[C@@]32C)C[C@@H]2CC[C@H]3C4=C[C@@H]5O[C@@]6(CC[C@](C)(CO)O6)[C@@H](C)[C@@]5(O)[C@@]4(C)[C@H](O)C[C@@H]3[C@@]2(C)C7)O[C@]12CCC(C)(C)O2`, the growth was 25.1%.

In the case of `CCOC(=O)/C=C1/SC(=Nc2ccc(C#N)cc2)N(Cc2ccco2)C1=O`, the growth is 67.1%.

As to `C[C@H](C(=O)N[C@@H](Cc1ccc(-c2ccccc2)cc1)C(=O)NC1CC(C)(C)NC(C)(C)C1)c1ccc(-c2ccccc2)c(F)c1`, the growth was -6.87% (active).

With `Nc1ccccc1C#Cc1ccccc1C#Cc1ccc(OCCCCCCOc2ccc(C#Cc3ccccc3C#Cc3ccccc3N)cc2)cc1`, the growth was 112%.

Consider `CCSc1nc(-c2ccco2)n2nc(-c3ccco3)cc2n1`, for which the growth was 113%.

With `CN(C)c1ccc(-c2nc3ncc(Br)cc3o2)cc1`, the growth was 91%.

On to `CN1CCN(c2nc3scc(-c4ccccc4)c3c(=O)[nH]2)CC1`, for which the growth is 96.5%.

As for `CC(=O)OC1Oc2cc(C)c(C)cc2-c2oc(=O)c(-c3ccccc3)cc21` (configuration not stated), the growth is 26.9%.

As for `N#CC(C#N)C(C#N)C#N`, the growth is 114%.

As for `CCOC(=O)c1sc(NC(=O)COc2cccc(/C=C3\CCc4cc(OC)ccc4C3=O)c2)nc1C`, the growth is 58.4%.

In the case of `COc1cnc2c(c1)C(=O)c1c-2n(CCCN2CCOCC2)c(=O)c2cc(F)ccc12`, the growth is 14.5%.

With `CCN1CC2=C(Nc3nc(SC)[nH]c(=O)c3C2c2cc(OC)c(OC)c(OC)c2)/C(=C/c2cc(OC)c(OC)c(OC)c2)C1` (configuration not stated), the growth was 91.6%.

Turning to `CCOC(=O)CCC(=O)O[C@H]1[C@H](O[C@@H]2[C@@H](C)[C@H](O[C@H]3C[C@@](C)(OC)[C@@H](O)[C@H](C)O3)[C@@H](C)C(=O)O[C@H](CC)[C@@](C)(O)[C@H](O)[C@@H](C)C(=O)[C@H](C)C[C@@]2(C)O)O[C@H](C)C[C@@H]1N(C)C`, the growth is 112%.

Consider `CNCCCn1c2c(c3ccc(F)cc3c1=O)C(=O)c1cc(OC)cnc1-2`, for which the growth is 11.9%.

For the molecule `NC(=NCCCCCCN=C(N)/N=C(\N)Nc1ccc(Cl)cc1)/N=C(\N)Nc1ccc(Cl)cc1`, the growth is 13.7%.

Regarding `O=C1CSC(c2ccccc2Cl)N1c1nnc(Cn2nnc3ccccc32)o1` (configuration not stated), the growth is 83.3%.

For the molecule `O=C(O)CCC(=O)OC[C@@H](NC(=O)C(Cl)Cl)[C@H](O)c1ccc([N+](=O)[O-])cc1`, the growth is 99.4%.

As to `COc1ccc(-c2cc(-c3nnc(SCC(=O)Nc4ccc(C(C)=O)cc4)n3-c3ccccc3)c3ccccc3n2)cc1OC`, the growth was 113%.

On to `C[C@H](C(=O)N[C@@H](Cc1ccc(-c2ccccc2)cc1)C(=O)NC1CC(C)(C)N(C)C(C)(C)C1)c1ccc(-c2ccccc2)c(F)c1`, for which the growth was -72.6% (active).

Turning to `O=C(O)C1C(c2ccccc2)c2ccccc2C(O)C1CO` (configuration not stated), the growth was 99.8%.

Take `CSc1nc(Nc2ccc(S(=O)(=O)Nc3ccon3)cc2)c(C#N)c(-c2ccc(Cl)cc2)n1`: the growth was 101%.

For the molecule `Cc1cc(C)c(C(=O)c2cccs2)c(C)c1`, the growth is 99.6%.

Consider `COC(=O)C1(NC(=O)CNC(=O)OCc2ccccc2)CCCC1`, for which the growth is 96.5%.

Turning to `Cc1cc(C)nc(NS(=O)(=O)c2ccc(Nc3nc4nc(SCc5ccccc5)nc(-c5ccc(O)cc5)c4c(=O)[nH]3)cc2)n1`, the growth is 74.9%.

Consider `Nc1ccc(N=Nc2ccccc2)cc1[N+](=O)[O-]`, for which the growth is 95.3%.

Turning to `NS(=O)(=O)c1cc2c(cc1Cl)NC=NS2(=O)=O`, the growth was 107%.

In the case of `CCOC(=O)C1=CCC(n2cc(C)c(=O)[nH]c2=O)O1` (configuration not stated), the growth was 103%.

As for `C[C@@H]1C[C@@H]([C@@H](CC2CC(=O)NC(=O)C2)OC(=O)CC(=O)c2ccccc2)C(=O)[C@@H](C)C1`, the growth was 18.9%.

Regarding `OCc1n(Cc2ccc3ccccc3c2)cc[n+]1Cc1ccc2ccccc2c1`, the growth is 44.5%.
